The values below come from PubChem BioAssay (NCATS).

Molecules are shown by their SMILES. Records with an inconclusive call do not appear. Where a call stands in place of a potency, no number is given. Calls of active or inactive are those of the source. Calls follow the shape of the dose curve; as a rule, active = well fitted inhibition curve with a large enough effect; inconclusive = small, poorly fitted or top-dose-only effect; inactive = flat fitted curve, though single readings scatter.

Chain of Calcium and integrin-binding protein 1 (Homo sapiens) (Q99828 whole entry, looked up): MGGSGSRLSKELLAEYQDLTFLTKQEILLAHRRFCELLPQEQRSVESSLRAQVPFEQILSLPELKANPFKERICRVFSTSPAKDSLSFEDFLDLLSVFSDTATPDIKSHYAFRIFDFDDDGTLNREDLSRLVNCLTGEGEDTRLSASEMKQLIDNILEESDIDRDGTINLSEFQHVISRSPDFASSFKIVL

For the experiment, the target named is Calcium and integrin-binding protein 1 (Homo sapiens) (UniProt Q99828). As to the kind of experiment: Primary qHTS for Identification of Calcium Integrin Binding Protein 1 (CIB1) Competitor (AID 1508620).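 Also: GST tagged CIB1 binding a fluorescein labelled alphaIIb integrin peptide tracer; top concentration of the series differs between compounds.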 The settings on record: CIB1-GST / FITC-alphaIIb peptide fluorescence polarization; series mostly up to 114 µM. The procedure, abridged:
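Fluorescence polarization competition: CIB1-GST (1 uM final) preincubated with compound 15 min at room temperature, then FITC-labeled alphaIIb peptide (100 nM final) added for another 15 min. Polarization read at Ex 480/Em 540.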
Background: qHTS replaces the single test concentration by a dilution series.
Regarding `O=C(O)c1ccc(O)c2ncc(N3CC(N4CCOCC4)C3)cc12`, the Potency entry is “inactive”.

As to `COc1ccc(C2Nc3ccccc3C(=O)N2Cc2cccnc2)cc1COc1ccc(NC(C)=O)cc1` (stereo not given), the Potency result was “inactive”.

Take `O=S(=O)(c1ccc2c(c1)OCCO2)C1CCC(S(=O)(=O)c2c(F)cccc2F)CC1` (stereo not given): the Potency result was “inactive”.

With `C#Cc1nc(Nc2cccc(Cl)c2)nc(NC2CCCC2)n1`, the Potency entry is “inactive”.

In the case of `COc1ccc(OC)c(NC(=O)c2ccccc2OC(C)=O)c1`, the Potency entry was “inactive”.

Turning to `COc1ccc(Nc2nn3c(=O)c4ccccc4nc3s2)cc1`, the Potency entry is “inactive”.

Turning to `O=C1CCc2cc(S(=O)(=O)Nc3ccccc3Cl)ccc2N1`, the Potency entry is “inactive”.

As to `COc1ccc(C2=Nn3c(nnc3-c3ccc(OC)cc3)SC2)cc1`, the Potency entry was “inactive”.

On to `Cc1cc2c(s1)c1cnn(Cc3ccccc3F)c(=O)c1n2Cc1ccccc1F`, for which the Potency result is “inactive”.

In the case of `COc1ccnc(NCc2ccc(O)c3ncccc23)c1`, the Potency result was “inactive”.

Regarding `O=C1CCCC2=C1C(c1cccc(Cl)c1)N=C(Nc1nc3ccccc3o1)N2` (stereo not given), the Potency entry is “inactive”.

`Cc1cccc(CNc2ncnc3ccc(-c4ccc5c(c4)OCCO5)cc23)c1`: the Potency result is “inactive”.

With `Cc1cccc2oc(NC3=NC(c4[nH]ncc4Cl)C4=C(CCCC4=O)N3)nc12` (stereo not given), the Potency entry was “inactive”.

Consider `Cc1ccc(NS(=O)(=O)c2cc3c(cc2Cl)CCC(=O)N3)cc1C`, for which the Potency entry was “inactive”.

On to `CCOc1ccc(CCNC(=O)c2cc3sccc3n2CCN2CCN(C)CC2)cc1OCC`, for which the Potency entry is “inactive”.

In the case of `COc1cc(NC(=O)C(OC(=O)CNC(=O)c2ccccc2)c2ccccc2)c(OC)cc1Cl` (stereo not given), the Potency entry is “inactive”.

For the compound `Cn1nnnc1Sc1ncnc2scc(-c3cccc(F)c3)c12`, the Potency entry is “inactive”.

On to `O=S(=O)(c1ccc2c(c1)OCCO2)N1CCN(S(=O)(=O)c2ccccn2)CC1`, for which the Potency entry is “inactive”.

In the case of `Cc1ccc(NS(=O)(=O)c2cccc(F)c2)cc1C`, the Potency result was “inactive”.

For `c1ccc(OCc2nnc3ccc(-c4ccccc4)nn23)cc1`, the Potency entry is “inactive”.

On to `O=C1CCCC2=C1C(c1[nH]ncc1Cl)NC(=NCc1cccnc1)N2` (stereo not given), for which the Potency entry was “inactive”.

In the case of `O=S1(=O)N=C(N2CCOCC2)c2ccccc21`, the Potency entry is “inactive”.

`O=C(Nc1ccc2ccccc2c1)Nc1nnc(-c2ccccc2)s1`: the Potency entry was “inactive”.

Turning to `Cc1noc(C)c1-c1csc(N2CCC(C(N)=O)CC2)n1`, the Potency entry was “inactive”.

With `Cc1ccc(OCCn2c(CCNC(=O)C3CCCCC3)nc3ccccc32)cc1`, the Potency result was “inactive”.

Take `O=C1c2ccccc2C(=O)N1c1ccccn1`: the Potency entry was “inactive”.

With `Cc1cc(C)nc(NC(=S)N2CC3CN(c4ncc(C(F)(F)F)cc4Cl)CC3C2)c1` (stereo not given), the Potency entry is “inactive”.

Turning to `O=C1Cc2cc(S(=O)(=O)N3CCN(c4ccc(CO)cc4)CC3)ccc2N1`, the Potency entry is “inactive”.

Consider `CN(Cc1cccs1)c1ncnc2ccc(-c3ccc4cn(C)nc4c3)cc12`, for which the Potency result is “inactive”.

`Cc1ccc(-c2nc3ccccc3[nH]2)cc1NC(=O)c1ccc(-c2cccc(Cl)c2)o1`: the Potency result is “inactive”.

With `CN(C)c1cccc(-c2nc(N3CCC(C(N)=O)CC3)ncc2F)c1`, the Potency result was “inactive”.

Regarding `CC1=C(C(=O)Nc2nnc(-c3ccccc3)s2)C(c2nn(C)cc2Cl)N=C(Nc2nc3ccccc3o2)N1` (stereo not given), the Potency result was “inactive”.

Take `FC(F)(F)c1ccccc1-c1nc(NCc2ccc(C3CCCCC3)cc2)c2ccccc2n1`: the Potency result was “inactive”.

On to `CN1CCN(Nc2nn3c(=O)c4ccccc4nc3s2)CC1`, for which the Potency entry is “inactive”.

For `COc1ccc(NC(=O)Nc2ccc(-c3nc4ccccc4[nH]3)cc2)cc1OC`, the Potency entry was “inactive”.

With `Cc1cc2c(s1)c1cnn(Cc3c(F)cccc3Cl)c(=O)c1n2C`, the Potency result was “inactive”.

As to `Cc1ccc(-c2ccc(CNc3nc(-c4ccccc4C(C)C)nc4ccccc34)cc2)cn1`, the Potency result was “inactive”.

With `O=C(Nc1ccc(Cl)c(C(F)(F)F)c1)Nc1cccc(-c2ccncc2)n1`, the Potency result is “inactive”.

On to `Cc1cnc(-c2ccccc2C(C)C)nc1NCc1ccc(C2CCCNC2)cc1` (stereo not given), for which the Potency entry is “inactive”.

Turning to `Cc1ccc(OCCn2c(CCNC(=O)c3ccc(C#N)cc3)nc3ccccc32)cc1`, the Potency result was “inactive”.
